Read-out in assay [1]: Tissue Factor, F3 (gene 2152)
Nature of the assay: BSK_LPS_TissueFactor: BioMAP Diversity Plus: LPS Assay for Tissue Factor Biomarker Activity (AID 2283084). The conditions noted are these: primary human HUVEC with PBMC; actives raise or lower the signal. The procedure, abridged:
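In this co-culture system of umbilical vein endothelium with PBMC, stimulated with LPS, cell-surface CD142 is detected by ELISA at 24 h. Endpoint values derive from bidirectional fitting, DMSO serving as baseline.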

Read-out in assay [2]: CD38, CD38 (gene 952)
Nature of the assay: BSK_SAg_CD38: BioMAP Diversity Plus: SAg Assay for CD38 Biomarker Activity (AID 2283087). To be noted: primary human HUVEC with PBMC; actives raise or lower the signal. The procedure, abridged:
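CD38 quantified by ELISA (fluorescence) in a superantigen-activated endothelial cell–PBMC co-culture at 24 h post-dose. Activity fitted in both directions relative to DMSO; parallel SRB and Alamar Blue cytotoxicity read-outs.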

Read-out in assay [3]: CD40, CD40 (gene 958)
Nature of the assay: BSK_SAg_CD40: BioMAP Diversity Plus: SAg Assay for CD40 Biomarker Activity (AID 2283088). To be noted: primary human HUVEC with PBMC; actives raise or lower the signal. The procedure, abridged:
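Fluorescence ELISA read-out of CD40 from umbilical vein endothelium plus peripheral blood mononuclear cells, sampled 24 h after dosing. Values come from bidirectional curve fitting with DMSO as baseline.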

Read-out in assay [4]: CD69, CD69 (gene 969)
Nature of the assay: BSK_SAg_CD69: BioMAP Diversity Plus: SAg Assay for CD69 Biomarker Activity (AID 2283089).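 As to AC50: cell surface CD69 protein quantified by ELISA with fluorescence detection.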 To be noted: primary human HUVEC with PBMC; actives raise or lower the signal. Put shortly:
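HUVEC co-cultured with PBMC were dosed with chemical, and CD69 was measured by ELISA with fluorescence read-out 24 h later. Bidirectional curve fitting used DMSO as negative control and activity baseline.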

Read-out in assay [5]: E-selectin (Homo sapiens) (UniProt P16581)
Nature of the assay: BSK_SAg_Eselectin: BioMAP Diversity Plus: SAg Assay for Eselectin Biomarker Activity (AID 2283091). The conditions noted are these: primary human HUVEC with PBMC; actives raise or lower the signal. The procedure, abridged:
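Primary human endothelial cells and peripheral blood mononuclear cells were co-cultured and exposed to chemical for 24 hours. E-selectin levels were then quantified by ELISA, with bidirectional curve fitting normalised to DMSO controls.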

A short description of assay [6]: BSK_SAg_PBMCCytotoxicity: PBMC Cytotoxicity Assessment in the BioMAP Diversity Plus: SAg Assay (AID 2283093).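 Also: PBMC viability measured as Alamar Blue reduction fluorescence at 546/580 nm; fitted both ways against DMSO so a hit may be loss or gain of signal.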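 As to AC50: PBMC superantigen activated with SEB plus TSST-1 one hour after compound addition.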 The conditions noted are these: primary human HUVEC with PBMC. Put shortly:
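Alamar Blue reduction (6 h, ex/em 546/580 nm) read after 90 h culture of PBMC pre-dosed 1 h then stimulated with SEB plus TSST-1, 20 ng/mL each. Gain or loss of signal fitted relative to DMSO.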

Read-out in assay [7]: Interleukin-8 (IL8), CXCL8 (gene 3576)
Put plainly: BSK_SAg_IL8: BioMAP Diversity Plus: SAg Assay for Interleukin-8 (IL8) Biomarker Activity (AID 2283094). The conditions noted are these: primary human HUVEC with PBMC; actives raise or lower the signal. Put shortly: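 ELISA readout of IL-8 from a superantigen-activated endothelial/PBMC primary human co-culture, taken 24 h post-dosing and fitted in both directions against DMSO; parallel SRB total-protein staining flags overt cytotoxicity.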

Assay [8] can be described thus: BSK_SAg_Proliferation: Cell Proliferation Assessment in the BioMAP Diversity Plus: SAg Assay (AID 2283095).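 Also: relative cell number as total protein by SRB absorbance in sub-confluent culture.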 To be noted: primary human HUVEC with PBMC. Put shortly:
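Relative cell number in the endothelial cell/PBMC co-culture was quantified at 96 h by SRB staining (0.1% SRB, 10% TCA fixation, read at 560 nm). Curves were fitted in both directions relative to DMSO baseline.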

Assay [9] in a line: BSK_SAg_SRB: Viability Assessment in the BioMAP Diversity Plus: SAg Assay (AID 2283096).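 Also: cells read one day after compound addition; hits may be either gain or loss of signal compared with DMSO.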 The conditions noted are these: primary human HUVEC with PBMC. Put shortly:
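SRB absorbance at 560 nm served as the viability read-out. Cells (HUVEC plus peripheral blood mononuclear cells) were TCA-fixed and stained 24 h post-dosing; activity fitted in both directions against DMSO controls.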

Assay [10] addresses human CYP2D6, CYP2D6 (gene 1565) (UniProt P10635). Put plainly: NVS_ADME_hCYP2D6: NovaScreen (NVS) CYP450-related Enzyme Activity (ADME) Assay for human CYP2D6 (AID 2283107; active = hit-call score of the fitted dose curve at least 0.9, where 1 is the maximum). The procedure, abridged:
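Compounds were first tested in duplicate at 10 uM against recombinant enzyme produced in insect cells, with substrate turnover measured by fluorescence after 1 hour. Decreased signal, referenced to acetonitrile vehicle, was taken as reduced enzyme activity. Active chemicals went on to concentration-response testing.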

In assay [11] the target is Cytochrome P450 2C19 (Homo sapiens) (UniProt P33261). Put plainly: NVS_ADME_hCYP2C19: NovaScreen (NVS) CYP450-related Enzyme Activity (ADME) Assay for human CYP2C19 (AID 2283113; active = hit-call score of the fitted dose curve at least 0.9, where 1 is the maximum;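 also: potency for inhibition seen as loss of fluorescent signal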). Put shortly: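 Chemicals first screened in duplicate at 10 uM against recombinant human enzyme produced in insect cells; confirmed actives then run as concentration series. Fluorogenic substrate turnover read by fluorescence after 1 h, normalised to acetonitrile.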

For assay [12], the target named is human Beta-secretase (BACE), BACE1 (gene 23621) (UniProt P56817). Put plainly: NVS_ENZ_hBACE: NovaScreen (NVS) Enzymatic Assay for human Beta-secretase (BACE) (AID 2283140; active = hit-call score of the fitted dose curve at least 0.9, where 1 is the maximum;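 also: hits are inhibitors that reduce fluorescent substrate signal versus DMSO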). The procedure, abridged: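 Enzyme from SF9 cells was incubated 1 hour with compound and fluorogenic substrate, activity read by fluorescence. Single-concentration duplicates at 25 uM preceded concentration-response follow-up; fitting relative to DMSO baseline.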

For assay [13], the target named is human Dual Specificity Protein Phosphatase 3 (DUSP3), DUSP3 (gene 1845) (UniProt P51452). Put plainly: NVS_ENZ_hDUSP3: NovaScreen (NVS) Enzymatic Assay for human Dual Specificity Protein Phosphatase 3 (DUSP3) (AID 2283152; active = hit-call score of the fitted dose curve at least 0.9, where 1 is the maximum). Put shortly: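 Cell-free fluorescence-intensity enzyme activity assay with recombinant protein and substrate; loss of signal fitted relative to DMSO baseline. Primary screen in duplicate at 25 uM, actives then run in concentration series; measured 0 h after dosing.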

Assay [14] concerns the target human Ephrin type-A Receptor 1 (EphA1), EPHA1 (gene 2041) (UniProt P21709). Put plainly: NVS_ENZ_hEphA1: NovaScreen (NVS) Enzymatic Assay for human Ephrin type-A Receptor 1 (EphA1) (AID 2283158; active = hit-call score of the fitted dose curve at least 0.9, where 1 is the maximum;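 also: activity is signal loss versus DMSO meaning EphA1 kinase inhibition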). Put shortly:
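Biochemical kinase assay run cell-free; 1 h incubation; readout is fluorescence with mobility-shift separation of product. Concentration-response up to 50 uM for actives from a 25 uM screen.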

Assay [15] has as its target human Matrix Metalloproteinase-9 (MMP9), MMP9 (gene 4318) (UniProt P14780). Nature of the assay: NVS_ENZ_hMMP9: NovaScreen (NVS) Enzymatic Assay for human Matrix Metalloproteinase-9 (MMP9) (AID 2283190; active = hit-call score of the fitted dose curve at least 0.9, where 1 is the maximum;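 also: cell-free recombinant MMP9 protease activity read by fluorescent substrate signal; active means inhibition seen as loss of fluorescence signal versus DMSO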). Put shortly: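 Cell-free recombinant MMP9 enzyme activity measured by fluorescence intensity 1 h after dosing. Primary screen in duplicate at 25 uM, actives followed in concentration series; loss of signal relative to DMSO.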

Assay [16] has as its target human Phosphoinositide 3-kinase alpha (PI3Ka), PIK3CA (gene 5290) (UniProt P42336). Put plainly: NVS_ENZ_hPI3Ka: NovaScreen (NVS) Enzymatic Assay for human Phosphoinositide 3-kinase alpha (PI3Ka) (AID 2283196; active = hit-call score of the fitted dose curve at least 0.9, where 1 is the maximum). Put shortly: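 Recombinant human PI3Kα with fluorescent substrate, 1 h, product separated by electrophoretic mobility shift; 25 uM duplicate screen, hits (e.g., 30% inhibition) retested singly up to 50 uM; loss of signal vs DMSO.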

We go through ten compounds from PubChem BioAssay (EPA / NIEHS).

Where “and” joins values, the source holds several entries; their conditions need not be identical. Equal entries are not always repeated. Records with an inconclusive call do not appear. Where a structure was tested more than once in an assay, its records may differ in their call. Calls of active or inactive are those of the source. The calls were made as follows, unless noted: active = hit-call score of the fitted dose curve at least 0.9, where 1 is the maximum; inactive = score below 0.9.

E-selectin (Homo sapiens), sequence (P16581 whole entry, looked up): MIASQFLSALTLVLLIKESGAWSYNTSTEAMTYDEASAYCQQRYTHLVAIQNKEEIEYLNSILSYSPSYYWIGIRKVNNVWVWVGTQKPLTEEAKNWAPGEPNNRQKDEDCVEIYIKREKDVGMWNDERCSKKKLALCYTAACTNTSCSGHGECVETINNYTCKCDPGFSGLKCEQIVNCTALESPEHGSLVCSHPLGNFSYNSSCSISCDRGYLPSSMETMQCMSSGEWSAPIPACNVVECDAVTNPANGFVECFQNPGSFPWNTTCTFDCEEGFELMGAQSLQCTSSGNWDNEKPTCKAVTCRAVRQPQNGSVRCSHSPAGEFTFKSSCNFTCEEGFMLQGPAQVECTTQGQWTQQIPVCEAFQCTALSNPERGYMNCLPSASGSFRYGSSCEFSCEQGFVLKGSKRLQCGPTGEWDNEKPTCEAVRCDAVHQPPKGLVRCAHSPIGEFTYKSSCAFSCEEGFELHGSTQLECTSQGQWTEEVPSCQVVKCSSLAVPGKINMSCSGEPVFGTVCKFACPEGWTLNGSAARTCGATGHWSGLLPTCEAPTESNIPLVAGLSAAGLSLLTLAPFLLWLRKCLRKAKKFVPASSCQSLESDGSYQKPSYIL
human CYP2D6, CYP2D6 (gene 1565), sequence (P10635 whole entry, looked up): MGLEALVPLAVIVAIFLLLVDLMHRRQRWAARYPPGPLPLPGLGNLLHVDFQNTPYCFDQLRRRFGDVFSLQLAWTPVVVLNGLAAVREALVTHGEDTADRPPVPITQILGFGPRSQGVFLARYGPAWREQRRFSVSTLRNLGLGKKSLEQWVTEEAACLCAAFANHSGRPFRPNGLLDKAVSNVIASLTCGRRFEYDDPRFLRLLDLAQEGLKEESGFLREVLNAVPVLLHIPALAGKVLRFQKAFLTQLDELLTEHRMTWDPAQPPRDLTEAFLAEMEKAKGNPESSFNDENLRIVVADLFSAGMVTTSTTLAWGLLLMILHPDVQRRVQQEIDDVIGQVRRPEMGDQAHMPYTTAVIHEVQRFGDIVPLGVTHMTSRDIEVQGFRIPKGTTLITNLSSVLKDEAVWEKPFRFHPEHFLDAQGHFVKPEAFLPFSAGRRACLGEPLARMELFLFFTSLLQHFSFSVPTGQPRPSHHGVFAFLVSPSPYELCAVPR
human Phosphoinositide 3-kinase alpha (PI3Ka), PIK3CA (gene 5290), sequence (P42336 whole entry, looked up): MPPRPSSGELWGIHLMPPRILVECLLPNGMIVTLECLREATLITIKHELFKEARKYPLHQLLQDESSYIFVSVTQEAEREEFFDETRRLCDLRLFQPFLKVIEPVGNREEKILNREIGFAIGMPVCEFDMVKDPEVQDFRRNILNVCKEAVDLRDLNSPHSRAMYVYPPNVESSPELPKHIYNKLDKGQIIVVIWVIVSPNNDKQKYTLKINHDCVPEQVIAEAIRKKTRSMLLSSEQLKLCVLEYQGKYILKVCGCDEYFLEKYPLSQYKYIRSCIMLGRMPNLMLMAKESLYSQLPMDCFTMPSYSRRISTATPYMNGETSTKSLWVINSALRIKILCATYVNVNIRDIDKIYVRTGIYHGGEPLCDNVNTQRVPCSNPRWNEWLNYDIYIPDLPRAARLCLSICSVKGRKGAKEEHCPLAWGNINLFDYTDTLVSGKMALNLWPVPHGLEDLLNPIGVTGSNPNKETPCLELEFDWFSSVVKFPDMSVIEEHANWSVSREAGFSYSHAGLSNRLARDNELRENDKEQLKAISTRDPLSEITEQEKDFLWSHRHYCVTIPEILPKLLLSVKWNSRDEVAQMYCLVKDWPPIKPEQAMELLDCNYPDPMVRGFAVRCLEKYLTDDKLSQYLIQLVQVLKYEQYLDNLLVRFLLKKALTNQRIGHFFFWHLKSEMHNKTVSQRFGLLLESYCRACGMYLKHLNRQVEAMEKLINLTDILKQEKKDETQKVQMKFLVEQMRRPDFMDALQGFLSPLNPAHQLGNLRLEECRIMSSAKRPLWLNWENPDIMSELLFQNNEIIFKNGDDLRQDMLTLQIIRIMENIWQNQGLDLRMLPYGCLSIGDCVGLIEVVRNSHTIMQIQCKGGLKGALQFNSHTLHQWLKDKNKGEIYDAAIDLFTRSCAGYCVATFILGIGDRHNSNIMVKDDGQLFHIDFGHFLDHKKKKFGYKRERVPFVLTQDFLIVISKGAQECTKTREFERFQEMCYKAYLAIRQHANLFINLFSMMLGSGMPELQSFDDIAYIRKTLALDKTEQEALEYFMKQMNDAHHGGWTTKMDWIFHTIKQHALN
human Beta-secretase (BACE), BACE1 (gene 23621), sequence (P56817 whole entry, looked up): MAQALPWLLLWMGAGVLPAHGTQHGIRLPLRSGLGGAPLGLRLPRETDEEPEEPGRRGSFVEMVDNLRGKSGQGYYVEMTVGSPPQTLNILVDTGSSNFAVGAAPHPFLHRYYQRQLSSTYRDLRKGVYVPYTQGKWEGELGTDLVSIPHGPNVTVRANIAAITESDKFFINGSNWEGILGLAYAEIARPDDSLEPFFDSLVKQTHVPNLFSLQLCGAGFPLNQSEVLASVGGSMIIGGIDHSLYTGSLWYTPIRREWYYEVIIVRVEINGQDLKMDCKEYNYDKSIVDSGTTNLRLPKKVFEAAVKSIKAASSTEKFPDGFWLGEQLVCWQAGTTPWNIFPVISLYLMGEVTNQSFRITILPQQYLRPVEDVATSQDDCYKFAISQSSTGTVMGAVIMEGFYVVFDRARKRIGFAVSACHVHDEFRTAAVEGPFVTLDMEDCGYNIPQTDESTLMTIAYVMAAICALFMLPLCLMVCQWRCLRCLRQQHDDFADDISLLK
human Matrix Metalloproteinase-9 (MMP9), MMP9 (gene 4318), sequence (P14780 whole entry, looked up): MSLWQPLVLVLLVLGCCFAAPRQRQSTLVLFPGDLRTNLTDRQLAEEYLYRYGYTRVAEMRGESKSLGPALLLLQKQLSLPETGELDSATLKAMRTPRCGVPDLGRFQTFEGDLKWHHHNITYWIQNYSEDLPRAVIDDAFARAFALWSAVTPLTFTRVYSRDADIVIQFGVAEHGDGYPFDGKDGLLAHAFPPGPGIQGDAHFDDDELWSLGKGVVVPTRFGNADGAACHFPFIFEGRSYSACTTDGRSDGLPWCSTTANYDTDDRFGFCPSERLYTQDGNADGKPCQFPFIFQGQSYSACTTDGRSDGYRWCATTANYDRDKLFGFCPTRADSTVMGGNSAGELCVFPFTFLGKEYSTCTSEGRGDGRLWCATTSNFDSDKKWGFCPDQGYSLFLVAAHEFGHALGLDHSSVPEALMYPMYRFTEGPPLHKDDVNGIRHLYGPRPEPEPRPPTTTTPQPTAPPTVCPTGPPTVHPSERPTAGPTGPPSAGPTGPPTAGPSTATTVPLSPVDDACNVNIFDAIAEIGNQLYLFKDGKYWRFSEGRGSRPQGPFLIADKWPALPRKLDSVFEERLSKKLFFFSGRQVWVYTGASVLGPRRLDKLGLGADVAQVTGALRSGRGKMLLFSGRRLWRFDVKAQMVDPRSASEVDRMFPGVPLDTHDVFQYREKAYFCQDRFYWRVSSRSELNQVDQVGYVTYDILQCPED
human Dual Specificity Protein Phosphatase 3 (DUSP3), DUSP3 (gene 1845), sequence (P51452 whole entry, looked up): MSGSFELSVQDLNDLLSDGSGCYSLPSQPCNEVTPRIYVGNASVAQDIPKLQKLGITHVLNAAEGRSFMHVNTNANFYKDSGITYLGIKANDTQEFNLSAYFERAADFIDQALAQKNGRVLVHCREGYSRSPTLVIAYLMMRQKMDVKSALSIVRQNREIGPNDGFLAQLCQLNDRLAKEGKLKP
human Ephrin type-A Receptor 1 (EphA1), EPHA1 (gene 2041), sequence (P21709 whole entry, looked up): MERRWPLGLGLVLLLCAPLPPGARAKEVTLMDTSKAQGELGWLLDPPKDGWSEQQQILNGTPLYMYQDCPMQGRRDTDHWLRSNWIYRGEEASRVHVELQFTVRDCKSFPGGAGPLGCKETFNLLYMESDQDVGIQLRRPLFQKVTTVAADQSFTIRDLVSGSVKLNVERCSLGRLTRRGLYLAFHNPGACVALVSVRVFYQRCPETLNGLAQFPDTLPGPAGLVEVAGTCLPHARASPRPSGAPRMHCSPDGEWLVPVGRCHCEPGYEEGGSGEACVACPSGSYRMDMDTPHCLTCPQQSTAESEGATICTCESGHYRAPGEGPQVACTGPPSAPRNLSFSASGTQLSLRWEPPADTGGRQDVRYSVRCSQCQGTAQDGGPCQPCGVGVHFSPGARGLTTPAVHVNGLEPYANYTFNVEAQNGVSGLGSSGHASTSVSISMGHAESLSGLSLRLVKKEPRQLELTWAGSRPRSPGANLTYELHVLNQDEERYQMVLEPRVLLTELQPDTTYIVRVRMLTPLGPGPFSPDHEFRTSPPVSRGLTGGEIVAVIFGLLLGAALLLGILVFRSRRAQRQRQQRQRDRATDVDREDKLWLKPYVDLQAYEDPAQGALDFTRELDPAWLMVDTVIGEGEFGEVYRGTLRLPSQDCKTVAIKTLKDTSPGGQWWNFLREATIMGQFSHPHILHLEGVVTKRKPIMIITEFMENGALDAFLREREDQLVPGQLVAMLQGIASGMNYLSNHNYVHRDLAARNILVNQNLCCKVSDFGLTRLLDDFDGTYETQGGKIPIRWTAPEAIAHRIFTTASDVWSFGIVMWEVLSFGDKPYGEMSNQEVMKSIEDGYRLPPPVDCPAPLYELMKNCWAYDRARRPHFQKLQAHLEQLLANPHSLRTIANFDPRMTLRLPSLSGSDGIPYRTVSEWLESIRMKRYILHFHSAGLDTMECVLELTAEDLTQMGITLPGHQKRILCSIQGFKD

As usually defined, the AC50 is the concentration giving half of the maximal activity seen. For the compound `CCCCCCCCc1ccc(Nc2ccc(CCCCCCCC)cc2)cc1`, the result in [1], in assay [2], in assay [3], in [4], in assay [6] and in assay [7] was inactive. The outcome in assay [8] and in assay [9] was inactive. Besides, the AC50 in assay [5] is 73.1 nM (active).
Consider `CCOC(=O)c1ccccc1C(=C1C=C(Br)C(=O)C(Br)=C1)c1cc(Br)c(O)c(Br)c1`, for which the AC50 in assay [1] was 18.2 µM (active) and 12.6 µM (active); in assay [2] it was 20.4 µM (active) and 18.8 µM (active); in [3], 19.4 µM (active) and 19.1 µM (active); in assay [4], 15.1 µM (active) and 15.6 µM (active); in assay [5], 20.1 µM (active) and 18.8 µM (active); in [7] it was 19 µM (active) and 18 µM (active). Further, the AC50 in [8] was 18.3 µM (active) and 20.1 µM (active); in [9], 21.1 µM (active) and 18.9 µM (active). Besides, in assay [6], the outcome was inactive.
Take `Nc1ccc(N)c(Cl)c1`: the AC50 in assay [1] is 3.97 µM (active) and 3.44 µM (active); in assay [2], 15.9 µM (active); in assay [3], 26.4 µM (active) and 21.7 µM (active); in assay [4], 22.9 µM (active) and 18.4 µM (active); in assay [5], 19.4 µM (active) and 22.2 µM (active); in assay [6] it was 16.4 µM (active) and 15.4 µM (active). The AC50 in assay [7] is 30.8 µM (active); in assay [8] it was 14.8 µM (active) and 12.7 µM (active); in assay [9], 27.7 µM (active). Moreover, the result in [7] was inactive.
Take `C=CCOc1c(Br)cc(Br)cc1Br`: the result in assay [1], in assay [2], in assay [3], in assay [4], in assay [5] and in assay [6] was inactive. For the same compound, the outcome in assay [7], in [8] and in [9] was inactive.
Consider `O=c1c2ccccc2oc2ccccc12`, for which the outcome in [1], in assay [2], in assay [3], in assay [4], in assay [5] and in [6] was inactive. The result in assay [7], in [8] and in [9] was inactive.
Turning to `CN1C(=O)N(C)C(O)C1O` (stereo not drawn), the result in assay [1], in assay [2], in [3], in [4], in assay [5] and in assay [6] was inactive. The outcome in [7], in [8] and in assay [9] was inactive.
Consider `CCCCC(CC)COCC1CO1` (stereo not drawn), for which the outcome in [1], in assay [2], in [3], in assay [4], in assay [5] and in assay [6] was inactive. Besides, the result in [7], in assay [8] and in assay [9] was inactive.
Turning to `C=C[Si](OC(C)=O)(OC(C)=O)OC(C)=O`, the outcome in assay [1], in assay [2], in [3], in assay [4], in [5] and in assay [6] was inactive. Further, the result in assay [7], in [8] and in assay [9] was inactive.
As to `CCCCCCCCCCCCCCCC[N+](C)(C)CC`, the half-maximal activity concentration (AC50) was 2.36 µM (active) in assay [1]; 9.51 µM (active) in [2]; 10.2 µM (active) in [3]; 1.78 µM (active) in assay [4]; 2770 nM (active) in [5]; 1.94 µM (active) in [6]. Further, the AC50 was 9.75 µM (active) in assay [7]; 314 nM (active) in [8]; 1.69 µM (active) in assay [9]; 536 nM (active) in assay [10]; 2310 nM (active) in assay [11]; 6410 nM (active) in [12]. Also, the AC50 is 20800 nM (active) in assay [13] and 1950 nM (active) in assay [16]. The result in [14] and in assay [15] was inactive.
Turning to `O=C1CCCN1CCO`, the result in assay [1], in [2], in assay [3], in assay [4], in [5] and in [6] was inactive. In addition, the result in assay [7], in assay [8] and in assay [9] was inactive.
